According to the supplement of paper PMC10849652:
About 7,900 targets were measured; listed, in parts, are those with a hit and a random draw of the rest. About 0.6% of all pairs of compound and target were hits. Unmarked numbers belong to inactive results.

What was measured:
Test in all cases: log2 fold change, soluble protein after heating vs DMSO (PISA); higher = thermal stabilisation; K562 cells, 10 uM, 30 min; active = over 0.2 and 3.5 SD of the protein, either way, in both replicates (recomputed)
[1] = compound: COC1=CC=C(C=C1)CN2C=CC3=C2C=C(C=C3)C(=O)NO
Summary of the method: (§1)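 K562 cells (2×10^6 cells/mL) were treated with 10 μM compound for 30 min, and aliquots were heated for 3 min over 48°C-58°C. Pooled aliquots were extracted in PBS with 0.5% NP-40 at 4°C, and the supernatant after 21,000xg for 90 min was measured by TMTpro 16plex LC-MS/MS with channel sums equalised. Reported thermal stability, relative to control samples and from duplicates, is a log2 fold change.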

filanesib = compound: CON(C)C(=O)N1N=C(c2cc(F)ccc2F)S[C@@]1(CCCN)c1ccccc1 [filanesib]
Summary of the method: as §1

zotarolimus = compound: CO[C@H]1C[C@@H]2CC[C@@H](C)[C@@](O)(O2)C(=O)C(=O)N2CCCC[C@H]2C(=O)O[C@H]([C@H](C)C[C@@H]2CC[C@H](n3cnnn3)[C@H](OC)C2)CC(=O)[C@H](C)/C=C(\C)[C@@H](O)[C@@H](OC)C(=O)[C@H](C)C[C@H](C)/C=C/C=C/C=C/1C [zotarolimus]
Summary of the method: as §1

idasanutlin = compound: COc1cc(C(=O)O)ccc1NC(=O)[C@@H]1N[C@@H](CC(C)(C)C)[C@](C#N)(c2ccc(Cl)cc2F)[C@H]1c1cccc(Cl)c1F [idasanutlin]
Summary of the method: as §1

alisertib = compound: COc1cc(Nc2ncc3c(n2)-c2ccc(Cl)cc2C(c2c(F)cccc2OC)=NC3)ccc1C(=O)O [alisertib]
Summary of the method: as §1

[2] = compound: COc1cc2nc(-c3cc(F)ccc3O)nc(N[C@@H]3CNC[C@H]3C(C)(C)O)c2cc1OC
Summary of the method: as §1

gefitinib = compound: COc1cc2ncnc(Nc3ccc(F)c(Cl)c3)c2cc1OCCCN1CCOCC1 [gefitinib]
Summary of the method: as §1

[3] = compound: COc1cccc2cc(-c3nc([C@H]4CC[C@H](C(=O)O)CC4)n4ncnc(N)c34)[nH]c12
Summary of the method: as §1

lapatinib = compound: CS(=O)(=O)CCNCc1ccc(-c2ccc3ncnc(Nc4ccc(OCc5cccc(F)c5)c(Cl)c4)c3c2)o1 [lapatinib]
Summary of the method: as §1

pictilisib = compound: CS(=O)(=O)N1CCN(Cc2cc3nc(-c4cccc5[nH]ncc45)nc(N4CCOCC4)c3s2)CC1 [pictilisib]
Summary of the method: as §1

[4] = compound: CS(=O)(=O)c1ccc(-c2cnc(N)c(C(=O)Nc3ccccc3)n2)cc1
Summary of the method: as §1

crizotinib = compound: C[C@@H](Oc1cc(-c2cnn(C3CCNCC3)c2)cnc1N)c1c(Cl)ccc(F)c1Cl [crizotinib]
Summary of the method: as §1

[5] = compound: C[C@@H]1COCCN1C2=NC(=NC(=C2)C3(CC3)S(=O)(=O)C)C4=C5C=CNC5=CC=C4
Summary of the method: as §1

[6] = compound: C[C@H](C1=CC=C(C=C1)C(=O)NC2=C3C=CNC3=NC=C2)N
Summary of the method: as §1

duvelisib = compound: C[C@H](Nc1ncnc2nc[nH]c12)c1cc2cccc(Cl)c2c(=O)n1-c1ccccc1 [duvelisib]
Summary of the method: as §1

gandotinib = compound: Cc1cc(Nc2cc(CN3CCOCC3)c3nc(C)c(Cc4ccc(Cl)cc4F)n3n2)n[nH]1 [gandotinib]
Summary of the method: as §1

tozasertib = compound: Cc1cc(Nc2cc(N3CCN(C)CC3)nc(Sc3ccc(NC(=O)C4CC4)cc3)n2)n[nH]1 [tozasertib]
Summary of the method: as §1

[7] = compound: Cc1cc(SCc2sc(-c3ccc(C(F)(F)F)cc3)nc2C)ccc1OCC(=O)O
Summary of the method: as §1

doramapimod = compound: Cc1ccc(-n2nc(C(C)(C)C)cc2NC(=O)Nc2ccc(OCCN3CCOCC3)c3ccccc23)cc1 [doramapimod]
Summary of the method: as §1

ispinesib = compound: Cc1ccc(C(=O)N(CCCN)[C@@H](c2nc3cc(Cl)ccc3c(=O)n2Cc2ccccc2)C(C)C)cc1 [ispinesib]
Summary of the method: as §1

UniProt O60573, sequence (O60573 whole entry, looked up): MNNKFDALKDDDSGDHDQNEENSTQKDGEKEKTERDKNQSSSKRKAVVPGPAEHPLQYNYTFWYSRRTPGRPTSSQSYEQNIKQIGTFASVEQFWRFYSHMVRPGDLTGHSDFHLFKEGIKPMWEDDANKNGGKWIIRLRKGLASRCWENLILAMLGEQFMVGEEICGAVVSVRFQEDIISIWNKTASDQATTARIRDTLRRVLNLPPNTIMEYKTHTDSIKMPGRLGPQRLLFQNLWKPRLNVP
UniProt Q6P3W2, sequence (Q6P3W2 whole entry, looked up): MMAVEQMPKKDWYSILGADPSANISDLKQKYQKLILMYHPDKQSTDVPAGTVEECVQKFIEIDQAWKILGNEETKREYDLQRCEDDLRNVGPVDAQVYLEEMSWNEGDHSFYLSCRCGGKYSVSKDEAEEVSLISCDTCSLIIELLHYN
UniProt Q9H777, sequence (Q9H777 whole entry, looked up): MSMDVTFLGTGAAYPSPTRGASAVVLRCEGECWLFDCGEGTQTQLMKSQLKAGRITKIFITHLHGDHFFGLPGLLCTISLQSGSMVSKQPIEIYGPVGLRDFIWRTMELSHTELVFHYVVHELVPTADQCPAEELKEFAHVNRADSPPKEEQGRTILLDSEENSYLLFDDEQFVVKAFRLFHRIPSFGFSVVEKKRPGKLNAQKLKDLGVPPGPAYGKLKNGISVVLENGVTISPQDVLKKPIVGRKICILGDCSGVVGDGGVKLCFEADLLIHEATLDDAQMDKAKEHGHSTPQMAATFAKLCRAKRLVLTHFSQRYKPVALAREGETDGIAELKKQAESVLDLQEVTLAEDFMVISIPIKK
UniProt Q9NVR5, sequence (Q9NVR5 whole entry, looked up): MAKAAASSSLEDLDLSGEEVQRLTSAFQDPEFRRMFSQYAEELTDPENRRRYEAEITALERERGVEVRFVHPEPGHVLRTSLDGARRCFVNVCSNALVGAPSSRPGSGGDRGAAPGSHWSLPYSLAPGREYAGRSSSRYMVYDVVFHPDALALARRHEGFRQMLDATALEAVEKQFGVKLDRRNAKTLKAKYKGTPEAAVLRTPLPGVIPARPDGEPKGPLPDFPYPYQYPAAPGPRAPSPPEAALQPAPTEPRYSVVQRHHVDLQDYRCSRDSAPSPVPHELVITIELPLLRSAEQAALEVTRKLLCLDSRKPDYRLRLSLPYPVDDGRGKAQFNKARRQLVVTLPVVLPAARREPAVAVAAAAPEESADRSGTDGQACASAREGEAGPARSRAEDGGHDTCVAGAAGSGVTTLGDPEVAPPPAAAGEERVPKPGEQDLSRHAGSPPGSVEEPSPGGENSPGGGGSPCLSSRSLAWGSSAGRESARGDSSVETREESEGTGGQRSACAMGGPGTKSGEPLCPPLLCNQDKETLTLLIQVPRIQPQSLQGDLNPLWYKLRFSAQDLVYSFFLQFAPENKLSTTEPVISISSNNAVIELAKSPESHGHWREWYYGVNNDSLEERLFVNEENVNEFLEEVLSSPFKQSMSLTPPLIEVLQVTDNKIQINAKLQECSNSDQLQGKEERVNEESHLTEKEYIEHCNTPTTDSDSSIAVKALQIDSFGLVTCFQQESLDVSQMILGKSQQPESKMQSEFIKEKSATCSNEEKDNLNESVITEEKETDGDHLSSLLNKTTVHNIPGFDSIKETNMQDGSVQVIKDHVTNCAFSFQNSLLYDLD
UniProt P07711, sequence (P07711 whole entry, looked up): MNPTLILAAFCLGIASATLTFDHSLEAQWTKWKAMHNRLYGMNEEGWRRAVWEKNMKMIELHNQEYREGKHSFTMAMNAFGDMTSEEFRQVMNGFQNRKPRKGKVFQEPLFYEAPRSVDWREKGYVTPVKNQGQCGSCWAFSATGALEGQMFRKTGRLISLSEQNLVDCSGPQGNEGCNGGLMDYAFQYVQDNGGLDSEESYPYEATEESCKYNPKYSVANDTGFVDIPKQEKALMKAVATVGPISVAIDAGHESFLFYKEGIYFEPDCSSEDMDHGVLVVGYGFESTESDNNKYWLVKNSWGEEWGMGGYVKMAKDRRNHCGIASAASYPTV
UniProt Q15910, sequence (Q15910 whole entry, looked up): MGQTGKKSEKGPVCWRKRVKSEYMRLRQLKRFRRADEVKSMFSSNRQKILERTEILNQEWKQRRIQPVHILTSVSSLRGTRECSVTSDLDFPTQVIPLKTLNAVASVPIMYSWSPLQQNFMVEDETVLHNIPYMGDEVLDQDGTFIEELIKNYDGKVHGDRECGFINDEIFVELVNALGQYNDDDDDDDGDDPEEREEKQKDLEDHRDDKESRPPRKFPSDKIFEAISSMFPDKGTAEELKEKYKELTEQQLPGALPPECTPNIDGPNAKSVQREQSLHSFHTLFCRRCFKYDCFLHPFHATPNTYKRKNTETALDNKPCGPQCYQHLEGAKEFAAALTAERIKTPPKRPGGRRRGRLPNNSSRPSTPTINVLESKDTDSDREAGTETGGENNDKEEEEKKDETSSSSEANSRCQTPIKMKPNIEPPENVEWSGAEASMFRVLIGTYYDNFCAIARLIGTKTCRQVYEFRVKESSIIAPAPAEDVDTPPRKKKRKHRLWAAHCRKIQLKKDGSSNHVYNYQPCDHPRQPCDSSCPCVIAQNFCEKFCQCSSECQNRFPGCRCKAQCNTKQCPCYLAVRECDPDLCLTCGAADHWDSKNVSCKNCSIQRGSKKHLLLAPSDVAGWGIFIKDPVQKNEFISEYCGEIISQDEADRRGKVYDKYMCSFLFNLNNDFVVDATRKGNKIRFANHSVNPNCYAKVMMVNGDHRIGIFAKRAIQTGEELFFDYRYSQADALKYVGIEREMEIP
UniProt P09622, sequence (P09622 whole entry, looked up): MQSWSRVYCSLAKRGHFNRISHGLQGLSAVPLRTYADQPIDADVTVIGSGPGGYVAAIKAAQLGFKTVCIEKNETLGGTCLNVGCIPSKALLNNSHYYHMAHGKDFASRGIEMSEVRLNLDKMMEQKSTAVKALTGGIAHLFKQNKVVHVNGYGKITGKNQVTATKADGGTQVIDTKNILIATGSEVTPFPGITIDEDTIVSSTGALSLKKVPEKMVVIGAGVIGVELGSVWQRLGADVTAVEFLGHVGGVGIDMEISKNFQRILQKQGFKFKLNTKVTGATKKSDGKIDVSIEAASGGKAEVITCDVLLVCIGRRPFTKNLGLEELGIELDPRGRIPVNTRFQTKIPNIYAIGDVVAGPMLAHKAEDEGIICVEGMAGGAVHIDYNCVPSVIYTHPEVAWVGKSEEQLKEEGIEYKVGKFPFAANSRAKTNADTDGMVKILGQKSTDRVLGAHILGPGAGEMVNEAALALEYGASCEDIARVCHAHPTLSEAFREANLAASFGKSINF
UniProt Q9GZT9, sequence (Q9GZT9 whole entry, looked up): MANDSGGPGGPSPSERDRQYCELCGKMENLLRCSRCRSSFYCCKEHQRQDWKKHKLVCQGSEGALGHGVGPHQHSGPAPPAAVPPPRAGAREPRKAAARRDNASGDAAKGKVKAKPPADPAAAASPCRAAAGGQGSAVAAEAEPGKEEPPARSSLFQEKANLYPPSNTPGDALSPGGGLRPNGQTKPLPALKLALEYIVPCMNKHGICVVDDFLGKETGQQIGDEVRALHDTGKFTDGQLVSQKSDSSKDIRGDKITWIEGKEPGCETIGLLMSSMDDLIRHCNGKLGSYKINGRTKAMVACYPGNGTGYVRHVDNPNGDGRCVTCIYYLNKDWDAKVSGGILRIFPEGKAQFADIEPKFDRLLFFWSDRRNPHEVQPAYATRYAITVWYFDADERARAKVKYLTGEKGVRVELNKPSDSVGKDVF
UniProt Q9H410, sequence (Q9H410 whole entry, looked up): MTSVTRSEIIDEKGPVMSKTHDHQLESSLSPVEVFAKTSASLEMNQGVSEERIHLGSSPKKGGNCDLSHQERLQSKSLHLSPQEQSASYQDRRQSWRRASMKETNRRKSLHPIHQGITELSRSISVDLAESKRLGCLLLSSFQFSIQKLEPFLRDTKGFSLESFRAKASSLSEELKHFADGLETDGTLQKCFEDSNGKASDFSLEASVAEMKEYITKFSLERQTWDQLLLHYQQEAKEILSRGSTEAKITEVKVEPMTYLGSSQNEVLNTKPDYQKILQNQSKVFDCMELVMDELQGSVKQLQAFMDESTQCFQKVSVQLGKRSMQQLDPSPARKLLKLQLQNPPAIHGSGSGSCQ
UniProt Q8NBA8, sequence (Q8NBA8 whole entry, looked up): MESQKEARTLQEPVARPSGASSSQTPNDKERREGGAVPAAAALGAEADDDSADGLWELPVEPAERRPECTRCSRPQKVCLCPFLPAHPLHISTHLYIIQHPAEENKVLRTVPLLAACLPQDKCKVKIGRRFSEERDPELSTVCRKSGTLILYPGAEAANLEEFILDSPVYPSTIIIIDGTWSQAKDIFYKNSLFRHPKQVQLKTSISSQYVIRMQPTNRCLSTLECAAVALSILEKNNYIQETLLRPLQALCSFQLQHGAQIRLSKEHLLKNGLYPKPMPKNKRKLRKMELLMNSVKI
UniProt Q6UX07, sequence (Q6UX07 whole entry, looked up): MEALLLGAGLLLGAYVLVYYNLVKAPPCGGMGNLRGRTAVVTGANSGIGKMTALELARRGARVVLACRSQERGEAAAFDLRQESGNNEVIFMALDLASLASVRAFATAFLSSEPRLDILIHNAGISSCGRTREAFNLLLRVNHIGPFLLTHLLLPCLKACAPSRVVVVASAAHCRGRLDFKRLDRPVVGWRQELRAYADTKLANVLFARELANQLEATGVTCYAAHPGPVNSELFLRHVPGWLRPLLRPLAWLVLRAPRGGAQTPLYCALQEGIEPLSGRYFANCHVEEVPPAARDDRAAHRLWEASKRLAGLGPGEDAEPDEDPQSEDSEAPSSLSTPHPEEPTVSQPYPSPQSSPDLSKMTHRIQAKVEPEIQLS

Target	log2 fold change [1]	log2 fold change (filanesib)	log2 fold change (zotarolimus)	log2 fold change (idasanutlin)	log2 fold change (alisertib)	log2 fold change [2]	log2 fold change (gefitinib)	log2 fold change [3]	log2 fold change (lapatinib)	log2 fold change (pictilisib)	log2 fold change [4]	log2 fold change (crizotinib)	log2 fold change [5]	log2 fold change [6]	log2 fold change (duvelisib)	log2 fold change (gandotinib)	log2 fold change (tozasertib)	log2 fold change [7]	log2 fold change (doramapimod)	log2 fold change (ispinesib)
CTSL (UniProt P07711)	-0.143	0.316 (active)	-0.041	0.125	-0.099	0.044	0.025	0.086	0.087	0.057	0.025	-0.489 (active)	-0.02	0.021	-0.07	0.006	-0.081	-0.013	0.018	-0.199
DTWD2 (UniProt Q8NBA8)	-0.229	0.307	-0.036	-0.073	0.069	-0.18	-0.159	0.002	0.151	-0.042	0.06	0.133	0.137	-0.103	-0.036	0.027	-0.019	0	0.009	-0.092
EIF4G3 isoform 3 (UniProt O43432)	-0.15	0.063	0.002	0	-0.003	-0.01	0.032	-0.32	0.142	–	0.053	-0.106	–	0.074	-0.082	–	-0.013	0.075	0.013	-0.02
DYNC1I2 isoform 2 (UniProt Q13409)	0.093	0.203	-0.085	0.201	0.066	0.06	–	0.051	-0.002	–	0.185	-0.05	-0.02	-0.647 (active)	–	–	0.044	–	-0.079	0.06
ELAC1 (UniProt Q9H777)	0.022	0.083	-0.06	0.122	–	0.06	0.112	–	-0.009	0.049	-0.045	0.011	-0.13	-0.137	0.062	-0.021	–	0.004	0.007	–
FAM193B (UniProt Q96PV7)	-0.179	0.379	-0.077	0.311	–	0.112	–	–	-0.066	–	-0.065	-0.081	-0.097	0.348	-0.18	–	0.062	-0.189	-0.046	–
FAM118B (UniProt Q9BPY3)	0.028	-0.196	0.011	-0.034	-0.049	0.017	0.031	0.129	0.018	0.099	0.099	-0.169	-0.007	0.107	–	-0.101	0.019	–	-0.003	0.046
EIF4E2 (UniProt O60573)	-0.062	-0.089	0.058	0.024	0.059	-0.043	0.043	-0.251	0.033	–	0.151	-0.018	-0.027	0.085	0.037	–	0.044	0.07	-0.069	-0.087
ELF1 (UniProt P32519)	0.001	0.028	-0.019	0.089	–	-0.297	0.01	–	-0.12	–	0.093	-0.06	-0.006	-0.007	0.032	–	0.008	0.057	-0.039	-0.038
DYNC1I2 isoform 5 (UniProt Q13409)	0.012	0.003	0.025	0.025	-0.051	0	-0.003	0.004	0.021	0.035	0.026	0.055	-0.035	-0.007	0.019	0.027	-0.022	-0.007	-0.011	0.028
DHRS13 (UniProt Q6UX07)	-0.096	0.298	0.271	0.057	-0.011	–	0.081	-0.002	–	0.026	0.107	0.127	–	0.058	-0.013	0.064	0.104	0.139	0.123	-0.034
EZH2 isoform 2 (UniProt Q15910)	-0.105	-0.113	-0.073	0.073	-0.209	-0.129	–	-0.144	0.112	–	-0.012	-0.196	-0.039	0.072	-0.112	–	-0.12	0.279	0.095	–
ERCC2 (UniProt P18074)	-0.024	0.018	0.068	0.063	0.001	-0.061	-0.03	-0.021	0.049	0.042	0.011	0.059	-0.046	-0.013	-0.035	-0.035	-0.014	0.08	0.031	-0.045
DSN1 (UniProt Q9H410)	0.032	0.048	0.114	-0.013	0.018	-0.017	0.113	-0.23	-0.028	–	-0.015	-0.016	0.086	-0.05	0.098	–	0.026	-0.07	0.007	0.055
DLD (UniProt P09622)	-0.003	-0.106	-0.032	0.004	-0.024	-0.056	-0.096	0.036	-0.015	0.067	-0.068	-0.023	0.019	-0.042	0.016	-0.02	-0.009	0.014	-0.016	-0.083
DNAJC24 (UniProt Q6P3W2)	-0.06	0.199	0.004	–	0.045	-0.111	0.018	-0.112	0.034	–	-0.054	0.055	-0.031	-0.004	-0.028	–	0.05	-0.024	0.038	0.01
DNAAF2 (UniProt Q9NVR5)	0.009	-0.012	0.016	-0.033	0.005	0.015	0.035	0.062	-0.026	0.232	0.018	-0.015	-0.067	0.003	0.019	-0.182	0.02	-0.034	0.042	0.032
EGLN1 (UniProt Q9GZT9)	-0.361 (active)	-0.07	-0.022	-0.004	0.018	0.018	0.022	-0.074	0.01	0.009	0.01	-0.029	-0.064	-0.035	0.029	-0.036	0.044	0	-0.014	-0.04
